# Sampled rows, rich in hits. Any-hit rate of the full collection: about 7.4%.
# p53 reactivation – mutant p53 re-activation in reporter cells; H1299 p53-A138V BP100-luciferase reporter, luminescence, 24 h; Potency, µM (highest dose often 92.2 µM), for the others: at the highest dose activity change, positive = activation, usual class: activators; 320,000 compounds, 0.063% hits; note: % of control where 0% means no effect; nearly all actives have a fitted effect of over 45% in size
#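 p53-null H1299 cells stably carrying temperature-sensitive p53-A138V and a BP100-luciferase reporter were pinned with compounds (4-point, 1:5 series) and held 24 hrs at 37 deg C. Luminescence was read 10 min after detection reagent.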
# FLuc counter – counter-screen for miR-21 project: firefly luciferase inhibitors or activators; 360,000 compounds, 6.9% hits; Potency, µM (titrated, usually from 57.5 µM), inactives show at the highest dose activity change, negative = inhibition, usual class: inhibitors; purified FLuc, Km substrates, luminescence inhibition; P08659;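 note: plate controls were vehicle for no effect and reference inhibitor for full effect; nearly all actives have a fitted effect of over 55% in size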
# Target sequence (P08659 whole entry, looked up): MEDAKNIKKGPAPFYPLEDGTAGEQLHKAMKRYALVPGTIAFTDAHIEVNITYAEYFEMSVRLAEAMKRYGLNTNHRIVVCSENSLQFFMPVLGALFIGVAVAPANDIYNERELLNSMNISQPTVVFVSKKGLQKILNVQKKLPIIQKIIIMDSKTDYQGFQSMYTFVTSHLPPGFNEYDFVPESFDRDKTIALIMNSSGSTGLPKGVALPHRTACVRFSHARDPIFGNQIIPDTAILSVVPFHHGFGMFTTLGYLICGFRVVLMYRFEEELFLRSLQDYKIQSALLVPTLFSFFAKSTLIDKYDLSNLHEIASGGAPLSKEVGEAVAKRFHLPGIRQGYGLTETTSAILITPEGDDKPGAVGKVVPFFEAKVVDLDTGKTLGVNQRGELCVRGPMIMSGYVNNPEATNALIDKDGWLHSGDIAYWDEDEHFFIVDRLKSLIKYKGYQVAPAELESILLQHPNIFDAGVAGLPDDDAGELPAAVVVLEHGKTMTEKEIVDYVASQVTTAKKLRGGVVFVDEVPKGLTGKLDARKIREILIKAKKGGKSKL
#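 Purified P. pyralis luciferase (10nM final) with 10uM D-luciferin and 10uM ATP (Km levels) in 50mM Tris acetate pH 7.5, 10mM Mg acetate, 0.01% Tween-20, 0.05% BSA; qHTS 6-point titration, ~60 µM downward; luminescence read.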
# NPC1 promoter act – activates the NPC1 promoter | Huh7 NPC1 promoter luciferase reporter, 24 h | Potency, µM (highest dose often 9.22 µM), without a hit: at the highest dose activation, usual class: activators | 320,000 compounds, 2.4% hits | AID 485313; note: % of control where 0% means no effect; nearly all actives have a fitted effect of over 60% in size
#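 Huh7 reporter cells (NPC1 promoter driving luciferase) are dosed with compound for 24 h at 37 °C, 5% CO2; luciferase detection reagent is then added and luminescence measured after 10 min at ambient temperature.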
# SMN2 splice up – SMN2 splice variant enhancement. HEK293 SMN2-luciferase splicing reporter, luminescence, 30-36 h. Potency, µM (titrated, usually from 46.1 µM), inactives show top-dose activity change, positive = activation, most hits filed as activators. 210,000 compounds, 2.8% hits. AID 1458; note: % of control where 0% means no effect; nearly all actives have a fitted effect of over 55% in size
#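 HEK293 cells carry an SMN2 minigene-luciferase reporter in which exon 7 inclusion puts luciferase in frame. Cells were seeded at 2000 cells/well, attached for 10-12 hours, then exposed to compounds for 30-36 hours at 37C before ONE-Glo luminescence.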
# ELG1 genotoxic – inducers of genotoxicity in HEK293T ELG1-luciferase cells; HEK293T ELG1-luciferase reporter, luminescence, 16 h; Potency, µM (titrated, usually from 46 µM), without a hit: at the top dose activity change, positive = activation, hits mostly activators; 330,000 compounds, 1.3% hits; note: % of control where 0% means no effect; nearly all actives have a fitted effect of over 60% in size
#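 16 hr compound incubation (37 °C, 5% CO2) of HEK293T cells carrying luciferase-tagged ELG1; luciferase then measured by ONE-Glo luminescence after 30 min at RT.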
# Rab9 prom act – Rab9 promoter activation; Huh7 Rab9 promoter-luciferase reporter, luminescence, 24 h; Potency, µM (series often up to 9.22 µM), for the others: at the highest dose activation, negative = inhibition, most hits filed as activators; 320,000 compounds, 2.8% hits; AID 485297; note: % of control where 0% means no effect; nearly all actives have a fitted effect of over 60% in size
#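 Using Huh7 cells stably transfected with Rab9 promoter–luciferase, compounds were incubated 24 h at 37 °C, 5% CO2; luciferase luminescence was read 10 min after reagent addition.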
# Starred values were filed as active, the others as inactive; u = inconclusive; x = no result shown; [ ] = remark or other dose. Calls come from the whole dose curve; as a rule, active = well fitted curve in the direction sought with a large enough effect; inconclusive = small, poorly fitted or top-dose-only effect, or another doubt; inactive = no such curve, though single readings can be large; an effect the other way counts as inactive or inconclusive. Potency is the fitted concentration of half-maximal effect.
SMILES,p53 reactivation,FLuc counter,NPC1 promoter act,SMN2 splice up,ELG1 genotoxic,Rab9 prom act
CNc1c(-n2cc(C(=O)OC)c(C(=O)OC)c2C(=O)OC)c(=O)n(C)c(=O)n1C,28%,-5%,2%,x,-4%,5%
CC(=O)c1ccc(NC(=O)CN(C)S(=O)(=O)c2cc3c(cc2Cl)NC(=O)CO3)cc1,x,1%,x,x,x,x
Cc1nn(C)cc1CNC(=O)Nc1ccc(Cl)c(Cl)c1,16%,24µM*,3.2µM*,-22%,13µM*,2.5µM*
CC(=O)Oc1ccc(C(=O)Nc2cccc(C(=O)Nc3ccccc3C(=O)O)c2)cc1,6%,11µM*,-3%,x,-6%,2%
CCOC(=O)N1CCN(C(=O)CSc2nnc(COc3ccccc3)o2)CC1,13%,3%,-1%,4µM*,0%,0%
Nc1cc(N)nc(SCC(=O)Nc2ccc3c(c2)OCO3)n1,5%,0%,-1%,x,-2%,11%
O=C(Cn1c(=O)nc(-c2ccccc2F)c2cc(Cl)ccc21)NCCCc1ccccc1,x,-3%,x,3%,x,x
C[N+]1(C)CCC[C@H]1C(=O)[O-],x,x,x,-2%[20.6 µM],x,x
O=C(CN1CCN(S(=O)(=O)c2ccccc2F)CC1)N1CCc2ccccc2C1,13%,x,x,x,1%,x
CCCc1ccc(OCC(=O)O)cc1,2%,u,0%,-5%,0%,-2%
Cc1ccc(C)c(CN2C(=O)c3ccccc3S(=O)(=O)c3ccc(C(=O)NCCC4=CCCCC4)cc32)c1,x,-2%,x,7%,x,x
CCN(C(=O)COc1cccc2cccnc12)C1CCS(=O)(=O)C1 (centres undefined),1%,-1%,0%,20%,0%,2%
CCOc1ccc(/C=N/Nc2nc(=O)[nH]nc2C)cc1OC,17%,-11%,-3%,x,7%,0%
O=C(O)c1sccc1S(=O)(=O)Nc1ccc(Cl)cc1,x,x,x,-7%,x,x
Nc1c(C(=O)Nc2ccccc2F)sc2nc(-c3ccco3)ccc12,u,u,u,-19%,u,u
COc1cc2ccccc2cc1C(=O)Nc1cc(-c2nc3ccccc3o2)ccc1C,x,-20%,x,-3%,x,x
COc1ccc(C(=O)c2cc3c(cc2[N+](=O)[O-])OCCO3)cc1,11%,-1%,-1%,x,4%,1%
COc1cc(/C=N/NC(=O)c2cc3c(ccc4ccccc43)o2)cc(OC)c1O,10%,4.8µM*,-2%,x,0%,-4%
Cc1ccccc1-c1nc(-c2ccc(NC(=O)c3cccs3)cc2)no1,u,13µM*,u,-8%,2%,4µM*
CCCNC(=O)N1[C@H](c2ccc(C)s2)[C@@H](C)C(=O)[C@@H](C)[C@@H]1c1ccc(C)s1,x,2%,x,x,x,x
CCc1ccc(-c2nc3ccc(Br)cc3c(C(=O)O)c2C)s1,3%,21µM*,-2%,u,-4%,1%
Cc1ccc(C)n1-c1ccc(-c2ccn[nH]2)cc1,8%,12µM*,u,13µM*,u,u
COc1ccc(-c2oc3ncn4nc(-c5ccccc5O)nc4c3c2-c2ccc(OC)cc2)cc1,x,-1%,x,1%,x,x
CCOC(=O)c1sc(=NC(=O)c2ccc(OC(C)C)cc2)n(C)c1C,2%,-3%,-18%,-5%,5%,1%
Cc1ccc2nc(NC(=O)c3nc(SCc4ccccc4C)ncc3Cl)sc2c1,x,-6%,x,-4%,x,x
SMILES,p53 reactivation,FLuc counter,NPC1 promoter act,SMN2 splice up,ELG1 genotoxic,Rab9 prom act
COC(=O)c1ccc2nc(NC(=O)C(C)(C)C)sc2c1,15%,0.43µM*,u,-91%,u,0.28µM*
O=C1/C(=C\c2ccco2)CCC/C1=C\c1ccco1,25µM*,4.8µM*,4µM*,18µM*,15µM*,3.2µM*
N#Cc1ccc(C(=O)Nc2nc3ccccc3[nH]2)cc1,u,2.4µM*,1.8µM*,x,u,1.8µM*
CC(=O)c1cc(-c2ccccc2)n(CC(=O)NCc2ccccc2C)c1C,x,-6%,x,-7%,x,x
Cc1ccc(C)c(NC(=O)CSc2nc(-c3ccccc3)c(C#N)c(=O)[nH]2)c1,x,-4%,x,x,x,x
COc1c(C(=O)Nc2ccc(Br)cn2)ccc2ccccc12,24%,5.4µM*,18%,x,u,u
Cc1cccc(S(=O)(=O)Nc2cccc(-c3ccc(N4CCCCC4)nn3)c2)c1,x,3.4µM*,x,x,x,x
COc1cc(/C=N/Nc2ncnc3sc4c(c23)CCC4)ccc1O,-1%,2.4µM*,1%,8%,u,-2%
CCCn1c(-c2ccc(F)cc2)nc2c(NC(C)CN(C)C)nc(C)nc21 (centres undefined),x,x,x,-4%,x,x
N/C(=N\OC(=O)c1ccccc1Cl)c1ccncc1,-2%,u,26%,x,-15%,4%
CCOc1ccc(/C=C2/C(=O)N(c3ccc(OC)cc3)C(=S)N2CC(=O)OC)cc1OCC,u,6µM*,u,13µM*,u,u
CCCSc1ccc2nc(-c3ccccc3)cn2c1,-9%,0.085µM*,0.71µM*,x,u,0.45µM*
FC(F)(F)c1ccc(NCc2ccccn2)nc1,10%,17µM*,u,x,u,u
Cc1cc(NC(=O)COc2ccccc2)ccc1Cl,6%,27µM*,u,x,u,28%
COc1cc(Cl)ccc1OCc1cc(C(=O)N2C[C@@H]3CCC[C@H]2C3)no1,u,9.5µM*,3.2µM*,x,2.9µM*,4µM*
CCOC(=O)c1[nH]c(C)c(CCC(=O)NCc2ccc(CC)cc2)c1C,x,-10%,x,x,x,x
Cc1ccccc1CNC(=O)Cn1cc2c(n1)-c1c(oc(C(=O)N3CCCC3)c1C)CC2,x,-13%,x,x,x,x
O=C(C1CCCN(S(=O)(=O)c2cccs2)C1)N1CCN(c2cccc(Cl)c2)CC1 (centres undefined),x,6%,x,-45%,x,x
Cc1nn(C)cc1C(=O)Nc1ccc2c(c1)OCCO2,u,12µM*,4.5µM*,x,u,3.2µM*
Cc1ccc(C)c(OCc2cc(C(=O)N3CCNC(=O)C3)no2)c1,1%,6%,-6%,x,0%,11%
Brc1ccc(-c2nc(-c3ccccc3)no2)o1,u,12µM*,3.5µM*,18µM*,8.2µM*,2.5µM*
CCC1CCCCN1C(=O)c1cc(S(=O)(=O)N2CCOCC2)ccc1C (centres undefined),-6%,x,x,x,2%,x
CCCSCCCNC(=O)c1cc2n(n1)CCCN(Cc1ccc(C)cc1)C2=O,x,1%,x,x,x,x

# Screens (PubChem)
